We go through 24 compounds from PubChem BioAssay.

Calls of active or inactive are those of the source.

This assay is described as follows: basal 3T3-L1 adipocyte mitochondrial potential changes, profiling panel, cell-based, JC-1 fluorescence, 3T3-L1 adipocytes, 24 h, 100 nL compound (AID 1168). Further: test concentration not given here. As to conditions: JC-1 mitochondrial fluorescence, higher = more signal, called active from +8 up or from −8 down.
Regarding `COc1ccc([Si](C)(C)[C@@H]2[C@@H](CCn3cc([C@H](O)c4ccccc4)nn3)O[C@]3(C(=O)N(c4ccccc4)c4ccccc43)[C@H]2C)cc1`, the z-score is 0.177 (inactive).

As for `CCN(CC)c1ccc(N2CC=CC34O[C@@H]5C=CCCOC(=O)C5[C@H]3C(=O)N(CCO)[C@@H]4C2=O)cc1` (some centres undefined), the z-score is 0.0903 (inactive).

As for `COc1ccc([Si](C)(C)[C@H]2[C@H](CCO)O[C@@]3(C(=O)N(Cc4ccc(N5C(=O)c6ccccc6Oc6ccccc65)cc4)c4ccccc43)[C@@H]2C)cc1`, the z-score is 0.821 (inactive).

For the compound `CC(C)CNC(=O)[C@@]1(C)c2ccccc2C(=O)N(Cc2cc(C(F)(F)F)cc(C(F)(F)F)c2)[C@H]1c1ccc(CO)cc1`, the z-score is 0.103 (inactive).

For `[N-]=[N+]=NC[C@H](Cc1ccccc1)NC(=O)c1ccccc1`, the z-score is 0.219 (inactive).

With `CN(C)C(=O)[C@]1(CCS(=O)(=O)c2ccccc2)N=C(c2ccc(OCCCO)cc2)O[C@@H]1c1ccccc1`, the z-score was -0.132 (inactive).

For the compound `O=C(CS)NCCCCCNC(=O)[C@@H]1C[C@@H]2C(=O)N[C@@H](Cc3ccccc3)C(=O)N2[C@@H]1c1cccc(OCCO)c1`, the z-score was 0.19 (inactive).

Take `CN1C(=O)C2C=CC(C(O)c3ccc(F)cc3)N(NC(=O)OC(C)(C)C)C2C1=O` (centres undefined): the z-score is -0.517 (inactive).

`[N-]=[N+]=NCc1ccccc1[C@@H]1OC(c2ccc(OCCCO)cc2)=N[C@]1(Cc1ccccc1)C(=O)NCCN1CCOCC1`: the z-score is 0.69 (inactive).

On to `[N-]=[N+]=Nc1ccccc1[C@@H]1OC(c2ccc(OCCCO)cc2)=N[C@]1(Cc1ccccc1)C(=O)NCc1ccccc1`, for which the z-score is 0.976 (inactive).

As to `CO[C@H]1O[C@H](CO)[C@@H](OC(=O)Nc2ccc(C#N)cc2)[C@@H]2OC(=O)[C@H](Cc3cccc(Br)c3)C/C=C/C[C@@H](Cc3cccc(Br)c3)C(=O)O[C@@H]12`, the z-score is 1.74 (inactive).

Regarding `CC(C)C[C@@H]1NC(=O)[C@@]23C(=O)N[C@@H](Cc4ccccc4)C2[C@H](C)[C@@]2(C)O[C@H]2C3/C=C/C/C=C\CNC(=O)[C@@H](C)NC1=O` (some centres undefined), the z-score was 0.625 (inactive).

As to `COCCOC(=O)N1C(=O)[C@@]2(c3cc(C#CCC(C(=O)OC)C(=O)OC)ccc31)[C@H](c1ccc(O)cc1)N1[C@H](c3ccccc3)[C@H](c3ccccc3)OC(=O)[C@H]1[C@@H]2C(=O)NC[C@H](O)c1ccccc1`, the z-score is -1.16 (inactive).

For `C=CCC(OC(C)=O)[C@@H]1[C@@H](N(Cc2ccc(-c3cccc(C(F)(F)F)c3)o2)C(=O)c2ccc(C)cc2)c2cc(OCCCO)ccc2N1C(=O)Cc1ccc(OC)cc1` (some centres undefined), the z-score was 0.557 (inactive).

Regarding `CCCCC(=O)N(CCN1CCOCC1)[C@@H]1CC(C(=O)NCCO)=C[C@H](Oc2c(I)cc(CO)cc2OC)[C@H]1O`, the z-score is -0.716 (inactive).

As for `O=C1NC(=O)C2C1C=CC(C(O)c1ccccn1)N2Nc1ccc(Cl)cc1Cl` (centres undefined), the z-score was -0.766 (inactive).

`C=CCC(OC(C)=O)[C@@H]1[C@@H](N(Cc2ccc(-c3cccc(C(F)(F)F)c3)o2)C(=O)Cc2ccc(OC)cc2)c2cc(OCCCO)ccc2N1C(=O)Cc1ccc2ccccc2c1` (some centres undefined): the z-score was -0.3 (inactive).

For `C=C[C@@H](C)[C@H](O)c1ccc(OCCO)cc1`, the z-score is 0.0591 (inactive).

On to `O=C1O[C@H](c2ccccc2)[C@H](c2ccccc2)N2[C@H]1[C@@H](C(=O)N1CCCCCCC1)[C@]1(C(=O)Nc3ccc(C#CC4(O)CCCCCC4)cc31)[C@H]2c1ccccc1OCCO`, for which the z-score was 0.64 (inactive).

With `O=C1O[C@H](c2ccccc2)[C@H](c2ccccc2)N2[C@H]1[C@@H](C(=O)N1CCCCCCC1)[C@]1(C(=O)Nc3ccc(C#CC4(O)CCCCCC4)cc31)[C@H]2c1ccc(O)cc1`, the z-score was 0.212 (inactive).

For `COCCOC(=O)N1C(=O)[C@@]2(c3ccccc31)[C@H](c1ccc(OCCO)cc1)N1[C@H](c3ccccc3)[C@H](c3ccccc3)OC(=O)[C@H]1[C@@H]2C(=O)N1CCCCCCC1`, the z-score is -3.41 (inactive).

For the compound `CC(=O)NCCCC[C@@H]1NC(=O)[C@@H]2C[C@H](C(=O)NCCCCCCN)[C@H](c3cccc(OCCO)c3)N2C1=O`, the z-score is -0.0165 (inactive).

On to `[N-]=[N+]=Nc1ccccc1C[C@]1(C(=O)O)N=C(c2ccc(OCCCO)cc2)O[C@H]1c1ccccc1N=[N+]=[N-]`, for which the z-score was -0.424 (inactive).

As to `CCN(CC)c1ccc(N2CC=CC34O[C@@H]5/C=C\CCC(C)OC(=O)C5[C@H]3C(=O)N(C(C)CO)[C@@H]4C2=O)cc1` (some centres undefined), the z-score is 0.0645 (inactive).
